A selection: hits, their analogues and other compounds. The true share with any hit is near 5.8%.
PINK1 modulator: modulators of PINK1 expression; PINK1 immunofluorescence, high-content cytometry, 24 h; 410,000 compounds, 0.2% hits; Potency, µM (top dose mostly 76.6 µM), actives largely listed as activators; active means well fitted activation curve with a large enough effect; inconclusive means small, poorly fitted or top-dose-only effect; cell line not stated here; further: nearly all actives have a fitted effect of over 65% in size
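PINK1 protein level read as immunofluorescence by microplate cytometer in a fixed, stained stable cell line after 24 h exposure to five compound concentrations, with CCCP as control.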
KB-V1 MDR tox: kills drug-selected multidrug resistant KB-V1 cells; Potency, µM (highest dose often 46.1 µM), usual class: cytotoxic; 400,000 compounds, 3.4% hits; KB-V1 MDR cells viability, CellTiter-Glo, 72 h; AID 1347076; further: nearly all actives have a fitted effect of over 60% in size
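Drug-selected KB-V1 cells, grown in DMEM lacking phenol red with 10% FBS, receive compound titrations; after three days at 37 degrees C, surviving cell ATP is quantified by CellTiter-Glo luminescence and responses normalized and curve-fitted.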
SW480 rereplic: DNA re-replication induction in SW480 cells; SW480 DNA re-replication, Hoechst DNA content imaging, 48 h; 340,000 compounds, 1.8% hits; Potency, µM (titrated, usually from 46.1 µM), most hits filed as activators; further: nearly all actives have a fitted effect of over 55% in size
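Per well, 250 cells were exposed to pinned compound for 48 hr. Nuclear DNA was visualised with Hoechst (40 min, 37 C) and total object intensity recorded by fluorescence scanning.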
KB-3-1 cytotox: kills parental KB-3-1 adenocarcinoma cells; KB-3-1 viability, CellTiter-Glo ATP luminescence, 72 h; Potency, µM (series often up to 46.1 µM), actives largely listed as cytotoxic; 400,000 compounds, 1.4% hits; further: nearly all actives have a fitted effect of over 60% in size
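Here the drug-naive KB-3-1 line serves as comparator for MDR sub-line selectivity; cells received compound titrations, 72 h at 37 °C, then CellTiter-Glo readout.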
ALOX12 inh: ALOX12 (human) lipoxygenase inhibition; P18054; purified 12hLO, xylenol orange hydroperoxide absorbance; Potency, µM (highest dose often 108 µM), usual class: inhibitors; 580,000 compounds, 1.1% hits
Target sequence (P18054 whole entry, looked up): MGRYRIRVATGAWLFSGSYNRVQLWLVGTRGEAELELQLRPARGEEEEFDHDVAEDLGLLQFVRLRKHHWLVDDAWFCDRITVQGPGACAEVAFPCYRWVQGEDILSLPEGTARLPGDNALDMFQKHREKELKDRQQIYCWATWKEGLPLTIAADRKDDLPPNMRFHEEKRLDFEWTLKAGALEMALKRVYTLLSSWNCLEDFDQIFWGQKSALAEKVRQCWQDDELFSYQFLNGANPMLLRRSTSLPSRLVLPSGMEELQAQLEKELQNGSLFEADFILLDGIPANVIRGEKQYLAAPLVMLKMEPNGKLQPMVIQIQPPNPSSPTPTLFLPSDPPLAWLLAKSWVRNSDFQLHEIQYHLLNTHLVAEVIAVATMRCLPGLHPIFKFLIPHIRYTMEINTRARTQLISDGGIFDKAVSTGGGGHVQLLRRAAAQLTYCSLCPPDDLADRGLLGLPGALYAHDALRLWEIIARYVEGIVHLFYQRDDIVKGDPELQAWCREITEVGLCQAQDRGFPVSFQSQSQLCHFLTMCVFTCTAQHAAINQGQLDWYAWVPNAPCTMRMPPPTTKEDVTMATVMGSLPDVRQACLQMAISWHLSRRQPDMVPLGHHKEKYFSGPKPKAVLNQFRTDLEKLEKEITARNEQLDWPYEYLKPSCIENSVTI
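Purified human 12hLO (150 nM final) in 25 mM Hepes, 0.01% Triton X-100, pH 7.0 was preincubated 15 min at room temperature with compound. Then 40 uM arachidonic acid was added, 30 min. Hydroperoxide was read by Fe-XO absorbance ratio 573/405 nm.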
MCF10A rereplic: inducers of DNA re-replication in MCF 10A breast cells; MCF 10A DNA re-replication, Hoechst nuclear intensity, 48 h; 350,000 compounds, 2.9% hits; Potency, µM (series often up to 46.1 µM), actives largely listed as activators; further: nearly all actives have a fitted effect of over 50% in size
A number is an active result; . = inactive; ? = inconclusive; / = not tested or not shown; ! = a repeat was not active; [ ] = dose if it differs, or a comment. Unless noted, the call rests on the fitted dose curve; in most records, active means well fitted curve in the direction sought with a large enough effect; inconclusive means small, poorly fitted or top-dose-only effect, or another doubt; inactive means no such curve, though single readings can be large; an effect the other way counts as inactive or inconclusive.

SMILES | PINK1 modulator | KB-V1 MDR tox | SW480 rereplic | KB-3-1 cytotox | ALOX12 inh | MCF10A rereplic
COC(=O)c1cc2c(ccn2-c2ccc(F)cc2)n1CC(C)C | . | . | ? | . | . | 23.1µM
Cc1ccc(-n2c(-c3ccccc3)n[nH]c2=S)c(C)c1 | . | . | ? | . | ? | 0.651µM
O=C(Nc1ccc(F)cc1)c1cnc(-c2ccccc2)nc1-c1ccccc1 | ? | ? | ? | . | . | .
COc1cccc(Nc2nc(N)nc(CCl)n2)c1 | . | . | 14.6µM | . | . | 18.4µM
O=C(COC(=O)c1ccc([N+](=O)[O-])cc1)Nc1cccnc1Cl | . | . | . | ? | . | .
COc1ccc(NC(=O)CSc2nc3ccccc3cc2Cc2ccccc2)cc1 | 11.2µM | . | . | . | . | .
Cc1cccc2[nH]c3c(N4CCN(C(=O)c5ccco5)CC4)ncnc3c12 | . | ? | . | . | / | .
Cn1c(=O)n(C)c2cc(NS(=O)(=O)c3ccc(Cl)cc3)c(NCc3ccccc3)cc21 | . | . | / | ? | . | /
COC(=O)C(Cc1ccccc1)NC(=O)c1ccc2c(c1)NC(=O)CS2 (configuration not stated) | / | / | / | / | . | /
O=c1oc2c(O)cccc2cc1-c1nc2ccccc2[nH]1 | . | . | 3.3µM | 21µM | ? | ?
N#Cc1cnn(-c2ccc([N+](=O)[O-])cc2[N+](=O)[O-])c1N | . | ? | / | 18.4µM | . | /
C=C1c2nc3ccccc3n2C=C(c2ccc(C)cc2)N1c1ccccc1 | . | ? | ? | 16.4µM | ? | 4.61µM
COc1ccc(CCNC(=O)C2CCN(C(=O)c3ccc(F)cc3)CC2)cc1 | . | . | ? | . | . | 0.65µM
O=C(Oc1ccc2c(c1)OCO2)c1ccc(Br)c(S(=O)(=O)N2CCOCC2)c1 | 11µM | . | . | . | . | .
Cc1nn(Cc2ccc(Cl)cc2)c(C)c1NC(=O)CSc1nc2c(c(C(F)(F)F)n1)CCc1ccccc1-2 | . | 8.2µM | ? | . | . | ?
COc1ccc(-n2c(=O)c(CCc3ccccc3)nc3cnc(N4CCN(C)CC4)nc32)cc1 | . | / | / | / | 13µM | /
O=C(NCCO)Nc1ccc(Cl)cc1 | . | . | . | ? | . | .
COc1ccc(N/C=C2/Sc3ccccc3NC2=O)cc1 | . | . | . | . | . | .
COc1ccc(-c2sc3ccc(N4CCOCC4)cc3c2C#Cc2ccsc2)cc1 | . | . | . | . | . | ?
O=C1CCC(C(=O)OCC(=O)N2N=C3/C(=C\c4ccccc4)CCCC3C2c2ccccc2)N1 (configuration not stated) | . | . | . | . | ? | .
Cc1cc(C)c(C(=O)COC(=O)c2cc(=O)[nH]c3ccccc23)cc1C | / | / | / | / | . | /
CC1=C(C(=O)OC(C)(C)C)C(c2ccc(Cl)cc2)C(C#N)=C(N)O1 (configuration not stated) | / | / | / | / | . | /
COc1ccc2nc3n(c2c1)[C@@H](CNC(C)C)COC3 | / | / | / | / | . | /
O=C(O)CCCn1c(=S)[nH]c2c(sc3ccc([N+](=O)[O-])cc32)c1=O | . | ? | . | . | 18µM | .
COc1cccc(OCC(Cn2cnc3ccccc32)OC(C)=O)c1 (configuration not stated) | . | 16µM | . | . | . | .
SMILES | PINK1 modulator | KB-V1 MDR tox | SW480 rereplic | KB-3-1 cytotox | ALOX12 inh | MCF10A rereplic
Cc1cnc(NC(=O)CCOc2cccc(Br)c2)s1 | / | / | / | / | . | /
CN(C)c1ccc(-c2noc([C@@H]3CCCN3Cc3nc4ccccc4n3C)n2)cn1 | / | / | / | / | . | /
C=CCNc1nc(C(=O)OCC(=O)NCC(=O)Nc2ccccc2Br)cs1 | / | / | / | / | . | /
CC(C)c1nc(N2CCN(C(=O)C(=O)N3CCCC3)CC2)c(C#N)c2c1CCCC2 | / | / | / | / | . | /
c1ccc2c(Nc3nc(-c4ccncc4)nc4ccccc34)cccc2c1 | . | . | 29.1µM | . | . | 23.1µM
O=C(Nc1ccccc1O)c1cc(-c2cccnc2)nc2ccccc12 | / | / | / | / | . | /
CCCn1c(C)cnc1C1CCN(S(=O)(=O)c2cc(OC)ccc2OC)C1 (configuration not stated) | / | / | / | / | . | /
COc1ccc(CNn2c(-c3cccc(C)c3)nc3ccccc3c2=O)cc1OC | . | 23µM | . | . | . | .
Cc1cccc(C(=O)NC(C)C(=O)OCc2cc(=O)oc3c(C)c(O)ccc23)c1 (configuration not stated) | / | / | / | / | . | /
O=C(c1cnccn1)N1CC(=O)N2[C@H](C1)[C@@H](c1ccc(Br)cc1)[C@@H]2CO | / | / | / | / | 5.6µM | /
CCCCCC(C)NCc1sccc1C (configuration not stated) | / | / | / | / | 0.45µM | /
O=C1CCC[C@@H]2[C@H](Cc3ccccc3)[C@@H](O)C[C@@H]3CCN1[C@@H]32 | . | 15µM! | . | ? | . | .
O=C(Nc1cccc2ncccc12)c1ccc([N+](=O)[O-])o1 | . | ? | 1.5µM | . | . | 4.6µM
CC(C)N=C(N)/N=C(\N)Nc1ccc(Cl)cc1 | / | / | . | / | .[22.9 µM] | .
CC(C)(C)c1cc(CSc2nc3ccccc3s2)cc(C(C)(C)C)c1O | / | / | / | / | . | /
O=C(CN1c2ccccc2Sc2ccccc21)NNC(=S)Nc1ccc(Cl)cc1Cl | ? | 13µM | . | 20.6µM | . | ?
Fc1ccc(Nc2ccnc(-c3ccc4c(c3)OCO4)n2)cc1 | . | / | / | / | 18µM | /
Cc1ccc(-c2nc(Nc3cccc(C)c3)sc2CC(=O)O)cc1 | . | . | ? | . | ? | 21µM
CN1CCC(N[C@H]2C[C@@H](Cc3cc(-c4ccccc4)on3)C2(C)C)CC1 | / | / | / | / | . | /
COCCn1c(SCc2nc(N)nc(Nc3ccccc3C)n2)nc2ccccc2c1=O | . | 8.2µM | . | . | . | .
O=C(/C=C/c1ccc(-c2ccc(Cl)c(Cl)c2)o1)c1ccc(Br)cc1 | / | / | / | / | 12.6µM | /
COc1ccc(OCc2nc(N)nc(Nc3ccccc3OC)n2)cc1 | . | . | . | . | . | .
CCOC(=O)Cn1c(=NC(=O)c2ccc([N+](=O)[O-])s2)sc2ccccc21 | 25µM | ? | ? | 4.6µM | . | 3.7µM
CC(=O)N1CC(C)Sc2ccc(S(=O)(=O)NCc3ccc(Cl)cc3)cc21 (configuration not stated) | . | . | ? | 23.1µM | . | .
CC(NC(=O)C1CC1C)c1ccc2c(c1)CCCC2 (configuration not stated) | / | / | / | / | . | /
SMILES | PINK1 modulator | KB-V1 MDR tox | SW480 rereplic | KB-3-1 cytotox | ALOX12 inh | MCF10A rereplic
COc1cc(-c2noc(C)c2C#CCCN2C(=O)c3ccccc3C2=O)cc(OC)c1OC | / | . | / | . | / | /
CCCCc1ccc(-c2csc(/C(C#N)=C/c3ccc(C)o3)n2)cc1 | . | . | . | . | ? | ?
O=C(/C=C/c1ccccc1)NC(=O)c1ccccc1O | . | . | . | . | . | .
COc1ccc(-c2ccc(C#N)c(SCC(=O)Nc3ccccc3Cl)n2)cc1 | / | / | / | / | . | /
O=C1C2C3C=CC(CO)(O3)C2C(=O)N1c1ccccc1-c1ccccc1 (configuration not stated) | / | . | 10µM | . | / | 7.3µM
CCOc1ccc(Br)cc1S(=O)(=O)NC1CCCC1 | . | 16.4µM | . | . | . | .

Screening data from PubChem BioAssay.
